Drawing on PubChem BioAssay (Tox21), this text covers Potency and outcome for 8 compounds.

Molecules are shown by their SMILES. Where “and” joins values, the source holds several entries; their conditions need not be identical. Equal values may be shown once. Records with an inconclusive call do not appear. The source holds several records for some structures; these can differ, active in one and inactive in another. Calls of active or inactive are those of the source. Unless noted, the call rests on the fitted dose curve; in most records, active means well fitted curve in the direction sought with a large enough effect in the repeat runs; inconclusive means weak or mixed curves; inactive means no such curve, though single readings can be large; an effect the other way counts as inactive or inconclusive.

Test [1] in a line: qHTS assay to test for compound auto fluorescence at 535 nm (green) in HEK293 cells (AID 720680). In general terms: In qHTS, concentration-response curves come from the screen itself.
The nature of test [2]: qHTS assay to test for compound auto fluorescence at 460 nm (blue) in HEK293 cell free culture (AID 720681). An outline of the steps:
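Blue fluorescence (Ex 405/Em 460 nm, triamterene-equivalent) was read immediately after pin transfer of compound or DMSO into medium (DMEM, 10% FBS) without cells.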

Test [3] can be described thus: qHTS assay to test for compound auto fluorescence at 535 nm (green) in HEK293 cell free culture (AID 720682). The essentials:
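No cells present: wells hold DMEM supplemented with 10% FBS, into which compound or vehicle is pinned. Green emission is then recorded (485 nm excitation, 535 nm emission) and scaled to fluorescein.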

Test [4] in a line: qHTS assay to test for compound auto fluorescence at 590 nm (red) in HEK293 cell free culture (AID 720683). The essentials:
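Red-channel autofluorescence of compounds in culture medium (DMEM, 10% FBS), no cells, measured at 540/590 nm. Rose Bengal sodium is the reference fluorophore for equivalence.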

Test [5] is described as follows: qHTS assay to test for compound auto fluorescence at 590 nm (red) in HepG2 cell free culture (AID 720684). An outline of the steps: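 Steps: dispense MEM/10% FBS medium, no cells; pin compound or DMSO vehicle; read red channel, Ex/Em 540/590 nm. Output given as Rose Bengal sodium equivalents.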
Test [6] is described as follows: qHTS assay to test for compound auto fluorescence at 460 nm (blue) in HepG2 cell free culture (AID 720685). The essentials: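 Compound (23 nL) or DMSO pinned into cell-free MEM with 10% FBS; blue fluorescence read at 405/460 nm excitation/emission, expressed as auto-fluorescence equivalency to triamterene.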
Test [7] in a line: qHTS assay to test for compound auto fluorescence at 535 nm (green) in HepG2 cell free culture (AID 720686).
A short description of test [8]: qHTS assay to test for compound auto fluorescence at 460 nm (blue) in HepG2 cells (AID 720687). An outline of the steps:
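Blue-channel autofluorescence (Ex/Em 405/460 nm, triamterene-equivalent) was measured after 1 hr compound exposure at 37 C, 5% CO2. Cells were HepG2, plated overnight at 37 C in MEM plus 10% FBS.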

Test [9] can be described thus: qHTS assay to identify small molecule antagonists of the glucocorticoid receptor (GR) signaling pathway - cell viability counter screen (AID 720693). Further: nearly all actives have a fitted effect of over 55% in size. Further: potency means the concentration at half of the fitted maximal effect.
Test [10] can be described thus: qHTS assay for identifying genotoxic compounds that show differential cytotoxicity against isogenic chicken DT40 cell lines with known DNA damage response pathways - wild type cell line (AID 743012). Further: nearly all actives have a fitted effect of over 60% in size. The essentials: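 First, wild type DT40 cells were plated at 300 per well and equilibrated about 0.5 h at 37 C/5% CO2. Next, compounds in DMSO were added and exposure lasted 40 h. Finally, CellTiter-Glo was added for 30 min at room temperature and luminescence recorded.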

A short description of test [11]: qHTS assay for identifying genotoxic compounds that show differential cytotoxicity against isogenic chicken DT40 cell lines with known DNA damage response pathways - Rev3 mutant cell line (AID 743014). Further: nearly all actives have a fitted effect of over 55% in size. Further: potency means the concentration at half of the fitted maximal effect.
The nature of test [12]: qHTS assay for identifying genotoxic compounds that show differential cytotoxicity against isogenic chicken DT40 cell lines with known DNA damage response pathways - Rad54/Ku70 mutant cell line (AID 743015). Further: nearly all actives have a fitted effect of over 60% in size. Further: potency means the concentration at half of the fitted maximal effect.
A short description of test [13]: qHTS assay to identify small molecule antagonists of the androgen receptor (AR) signaling pathway - cell viability counter screen (AID 743033; further: nearly all actives have a fitted effect of over 45% in size; further: potency means the concentration at half of the fitted maximal effect).
The nature of test [14]: qHTS assay to identify small molecule antagonists of the androgen receptor (AR) signaling pathway using the MDA cell line - cell viability counter screen (AID 743041; further: nearly all actives have a fitted effect of over 45% in size; further: potency means the concentration at half of the fitted maximal effect). The essentials: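 Cells were plated at 3,000 per well and left 5 h. Compounds in DMSO were then pinned in, followed by R1881. After 16 h at 37C, CellTiter-Fluor fluorescence gave viability.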
Test [15] is described as follows: qHTS assay to identify small molecule antagonists of the thyroid receptor (TR) signaling pathway - cell viability counter screen (AID 743064). Further: nearly all actives have a fitted effect of over 50% in size. Further: potency means the concentration at half of the fitted maximal effect. An outline of the steps: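 Rat GH3 pituitary tumor cells stably expressing two TR response elements driving luciferase were plated, rested 4 h, then dosed with library compounds and T3 (1 nM final). After 23.5 h at 37 °C, CellTiter-Fluor was added for 30 min and fluorescence recorded.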

Test [16] concerns the target Androgen receptor (Homo sapiens) (UniProt P10275). Nature of the test: qHTS assay to identify small molecule antagonists of the androgen receptor (AR) signaling pathway using the MDA cell line (AID 743042; further: nearly all actives have a fitted effect of over 55% in size; further: potency means the concentration at half of the fitted maximal effect). The essentials:
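Antagonist mode: compounds plus R1881 agonist added to MDA-kb2 AR-luc cells, incubated 16 h at 37C. Luciferase reporter luminescence quantified, with multiplexed CellTiter-Fluor readout for cell viability.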

Test [17] addresses Glucocorticoid receptor (Homo sapiens) (UniProt P04150). Briefly: qHTS assay to identify small molecule agonists of the glucocorticoid receptor (GR) signaling pathway (AID 720691; active means well fitted activation curve with a large enough effect in the signal ratio in the repeat runs, not every such curve was filed as active; the % refers to the signal ratio). An outline of the steps:
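qHTS in GR-bla HeLa cells: 4 h settling at 37 C/5% CO2, 18 h compound incubation at 37 C, 2 h LiveBLAzer B/G FRET substrate at room temperature, fluorescence intensity measured.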

Test [18] has the same target. Briefly: qHTS assay to identify small molecule antagonists of the glucocorticoid receptor (GR) signaling pathway (AID 720692; active means well fitted inhibition curve with a large enough effect in the signal ratio in the repeat runs, not every such curve was filed as active; the % refers to the signal ratio). An outline of the steps: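 Inhibition of glucocorticoid signalling is measured in HeLa cells with a GRE-controlled beta-lactamase reporter; cells are co-treated with compound and 5 nM dexamethasone (final) for 18 h before FRET substrate readout.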

The target in test [19] is Androgen receptor (Homo sapiens) (UniProt P10275). Nature of the test: qHTS assay to identify small molecule antagonists of the androgen receptor (AR) signaling pathway (AID 743035; active means well fitted inhibition curve with a large enough effect in the signal ratio in the repeat runs, not every such curve was filed as active; the % refers to the signal ratio). The essentials: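 Beta-lactamase FRET read (2 h RT incubation with LiveBLAzer B/G) following 16 h of compound plus R1881 treatment of AR-UAS-bla HEK293 cells, which had been pre-incubated 4 h at 37C.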

For test [20] the target is unchanged. Nature of the test: qHTS assay to identify small molecule agonists of the androgen receptor (AR) signaling pathway (AID 743036; active means well fitted activation curve with a large enough effect in the signal ratio in the repeat runs, with a control signal flat, not every such curve was filed as active; the % refers to the signal ratio). An outline of the steps: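 Quantitative HTS of the Tox21 10K library in HEK293 cells bearing a stably integrated UAS-controlled beta-lactamase reporter. Compound exposure lasted 16 h at 37C. Reporter activity was detected by FRET substrate fluorescence after 2 h at room temperature.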

Chain of Androgen receptor (Homo sapiens) (P10275 whole entry, looked up): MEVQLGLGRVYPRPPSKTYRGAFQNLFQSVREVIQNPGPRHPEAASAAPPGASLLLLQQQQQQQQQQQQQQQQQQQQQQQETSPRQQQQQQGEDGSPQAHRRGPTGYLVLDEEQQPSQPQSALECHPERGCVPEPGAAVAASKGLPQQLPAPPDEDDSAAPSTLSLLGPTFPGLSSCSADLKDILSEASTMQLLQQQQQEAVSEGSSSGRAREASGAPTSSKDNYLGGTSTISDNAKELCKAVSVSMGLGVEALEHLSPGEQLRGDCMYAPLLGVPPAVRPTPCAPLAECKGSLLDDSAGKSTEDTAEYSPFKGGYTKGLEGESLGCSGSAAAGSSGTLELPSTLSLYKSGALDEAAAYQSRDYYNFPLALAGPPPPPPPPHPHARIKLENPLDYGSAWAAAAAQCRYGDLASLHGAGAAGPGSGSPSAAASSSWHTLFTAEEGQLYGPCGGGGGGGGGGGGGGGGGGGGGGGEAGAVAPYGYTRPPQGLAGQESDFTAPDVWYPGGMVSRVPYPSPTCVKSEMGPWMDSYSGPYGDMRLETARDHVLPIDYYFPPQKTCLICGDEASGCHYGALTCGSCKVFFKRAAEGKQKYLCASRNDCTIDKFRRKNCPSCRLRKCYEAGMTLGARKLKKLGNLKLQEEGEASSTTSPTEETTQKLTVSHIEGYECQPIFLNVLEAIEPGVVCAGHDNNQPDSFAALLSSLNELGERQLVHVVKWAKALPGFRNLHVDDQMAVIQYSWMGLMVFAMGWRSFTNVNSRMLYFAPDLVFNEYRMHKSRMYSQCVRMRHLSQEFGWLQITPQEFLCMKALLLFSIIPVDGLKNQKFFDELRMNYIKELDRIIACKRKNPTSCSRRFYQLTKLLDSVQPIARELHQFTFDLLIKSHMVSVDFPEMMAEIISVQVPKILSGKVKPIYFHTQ
Chain of Glucocorticoid receptor (Homo sapiens) (P04150 whole entry, looked up): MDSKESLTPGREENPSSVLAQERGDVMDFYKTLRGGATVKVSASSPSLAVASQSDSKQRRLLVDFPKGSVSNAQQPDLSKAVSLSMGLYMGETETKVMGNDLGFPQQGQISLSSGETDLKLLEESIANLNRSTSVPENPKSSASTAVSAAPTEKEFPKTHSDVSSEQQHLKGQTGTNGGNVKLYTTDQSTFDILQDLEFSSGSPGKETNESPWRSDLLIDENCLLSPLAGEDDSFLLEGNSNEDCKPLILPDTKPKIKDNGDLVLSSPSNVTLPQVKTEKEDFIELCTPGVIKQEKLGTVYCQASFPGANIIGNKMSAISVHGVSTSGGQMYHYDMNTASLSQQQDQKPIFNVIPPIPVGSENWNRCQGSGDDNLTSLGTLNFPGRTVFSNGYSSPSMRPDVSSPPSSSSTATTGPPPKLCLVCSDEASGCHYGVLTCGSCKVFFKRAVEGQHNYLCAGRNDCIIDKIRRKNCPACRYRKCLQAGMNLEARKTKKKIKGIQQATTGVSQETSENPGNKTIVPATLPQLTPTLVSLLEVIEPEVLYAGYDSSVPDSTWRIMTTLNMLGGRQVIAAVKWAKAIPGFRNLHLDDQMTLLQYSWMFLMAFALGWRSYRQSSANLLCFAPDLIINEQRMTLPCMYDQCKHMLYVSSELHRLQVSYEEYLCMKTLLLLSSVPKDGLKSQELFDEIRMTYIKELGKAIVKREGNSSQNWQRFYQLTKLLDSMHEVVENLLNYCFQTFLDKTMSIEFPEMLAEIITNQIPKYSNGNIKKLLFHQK

For the compound `NC1CCCCC1`, the Potency result in test [1], in test [2], in test [3], in test [4], in test [5] and in [6] was “inactive” throughout. The Potency entry in test [7], in [8], in test [9], in [10], in test [13] and in test [14] was “inactive” each time. Also, the Potency result in test [15] is “inactive”. Also, the Potency in [11] was 54.8 µM (active) and inactive; in test [12], 61.5 µM (active) and inactive.
As for `Nc1c2c(nc3ccccc13)CCCC2`, the Potency entry in test [1], in [2], in [3], in test [4], in [5] and in test [6] was “inactive” in each case. Moreover, the Potency entry in [7], in [8], in [9], in test [13], in test [14] and in test [15] was “inactive” in each case. Besides, the Potency entry is “inactive and 27.3 µM (active)” in test [11]; “inactive and 19.3 µM (active)” in [12].
In the case of `C/C=C/C=C/C(=O)O`, the Potency result in test [1], in test [2], in test [3], in test [4], in [5] and in test [6] was “inactive” each time. Moreover, the Potency result in [7], in test [8], in test [9], in test [11], in test [13] and in test [14] was “inactive” throughout. For the same compound, the Potency result in test [15] was “inactive”. Besides, the Potency entry in test [12] is “inactive and 61.1 µM (active)”.
On to `C1CCC(C(CC2CCCCN2)C2CCCCC2)CC1` (stereo unspecified), for which the Potency entry in test [1], in [2], in [3], in test [4], in test [5] and in test [6] was “inactive” throughout. Further, the Potency entry in test [7] and in [8] was “inactive” in each case. In addition, the Potency was 21.3 µM (active) in test [9]; 4.73 µM (active) in test [11]; 5.96 µM (active) in [12]; 23.9 µM (active) in [13]; 18.8 µM (active) in [14]; 13.3 µM (active) in test [16]. Moreover, in [15], the Potency is 4.73 µM (active).
Regarding `O=C(O)c1ccccc1`, the Potency entry in test [1], in test [2], in test [3], in [4], in test [5] and in test [6] was “inactive” throughout. Besides, the Potency entry in test [7], in [8], in [9], in test [10], in test [11] and in test [12] was “inactive” each time. Besides, the Potency result in test [13], in [14] and in test [15] was “inactive” in each case.
`CCOc1ccc(NC(C)=O)cc1`: the Potency entry in test [1], in [2], in test [4], in test [5], in test [6] and in test [7] was “inactive” in each case. Further, the Potency result in [8], in [17], in test [18], in test [9], in test [10] and in test [11] was “inactive” throughout. For the same compound, the Potency entry in test [12], in [13], in test [19], in test [14], in test [16] and in [15] was “inactive” throughout. In addition, the compound was called inactive in [20].
As to `CCCc1cc(=O)[nH]c(=S)[nH]1`, the Potency entry in [1], in [2], in [3], in test [4], in test [5] and in test [6] was “inactive” throughout. Also, the Potency result in test [7], in [8], in [9], in [10], in test [13] and in test [14] was “inactive” in each case. In [15], the Potency result is “inactive”. Besides, the Potency result in [11] was “inactive and 61.1 µM (active)”; in test [12] it was “inactive and 54.5 µM (active)”.
For `NC(=O)c1cccnc1`, the Potency result in test [1], in test [2], in test [4], in test [5], in test [6] and in test [7] was “inactive” throughout. The Potency result in test [8], in test [17], in test [18], in [9], in test [11] and in test [12] was “inactive” each time. For the same compound, the Potency result in test [13] and in [14] was “inactive” in each case.
